Where “and” joins values, the source holds several entries; their conditions need not be identical. Equal entries are not always repeated. Unmarked numbers belong to inactive results. Results filed as inconclusive are left out. Calls of active or inactive are those of the source. Calls come from the whole dose curve; as a rule, active = well fitted curve in the direction sought with a large enough effect in the repeat runs; inconclusive = weak or mixed curves; inactive = no such curve, though single readings can be large; an effect the other way counts as inactive or inconclusive.

Experiment [1] is described as follows: Caspase-3/7 induction in CHO-K1 cells by small molecules, qHTS cell viability counter screen (AID 1346979). Note: nearly all actives have a fitted effect of over 35% in size. Note: potency is the fitted concentration of half-maximal effect. In short, it runs like this:
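Cytotoxicity counter screen run in parallel with the caspase-3/7 assay: CHO-K1 cells, 16hr compound treatment at 37C, then CellTiter-Fluor for 1hr before fluorescence reading.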

The nature of experiment [2]: Caspase-3/7 induction in CHO-K1 cells by small molecules, qHTS assay (AID 1346980). Note: nearly all actives have a fitted effect of over 15% in size. Note: potency is the fitted concentration of half-maximal effect. In short, it runs like this:
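Wild-type CHO-K1 cells exposed to compounds for 17hr at 37 C, 5% CO2. Caspase-3/7 activity then measured by Caspase-Glo 3/7 luminescence after 30min at room temperature.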

The nature of experiment [3]: Caspase-3/7 induction in HepG2 cells by small molecules, qHTS cell viability counter screen (AID 1346981). Note: nearly all actives have a fitted effect of over 30% in size. Note: potency is the fitted concentration of half-maximal effect. In short, it runs like this: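 Cell viability is measured as a cytotoxicity counter screen alongside the Caspase-Glo 3/7 readout in identical wells. Wild-type HepG2 cells are treated with test compounds for 16 hr at 37 C before CellTiter-Fluor addition and a 1-hr incubation.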
A general note: Quantitative high-throughput screening tests each substance at several concentrations.

Experiment [4] addresses Nuclear receptor subfamily 1 group I member 2 (Homo sapiens) (UniProt O75469). In words: Human pregnane X receptor (PXR) small molecule agonists, qHTS assay (AID 1346982). Note: nearly all actives have a fitted effect of over 35% in size. Note: potency is the fitted concentration of half-maximal effect. In short, it runs like this:
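Cells: HepG2 stably carrying PXR-Luc. Medium held 5% charcoal-stripped FBS. Compounds in DMSO added after 5 hr plating, incubated 24 hr, then luminescence quantified with ONE-Glo.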

For experiment [5] the target is unchanged. The experiment is described as follows: CYP3A4 induction through human pregnane X receptor (PXR) by small molecules, qHTS assay (AID 1346984). Note: nearly all actives have a fitted effect of over 40% in size. In short, it runs like this:
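Quantitative HTS in DPX-2 cells, i.e. HepG2 transfected with PXR response element and CYP3A4-promoter luciferase. Compounds in DMSO incubated 24hr at 37C; then P450-Glo CYP3A4 substrate, 3uM final, 3hr; One-Glo luminescence.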

Experiment [6] deals with Cytochrome P450 2C9 (Homo sapiens) (UniProt P11712). The experiment is described as follows: Cytochrome P450 Family 2 Subfamily C Member 9 (CYP2C9) small molecule antagonists: luciferase reporter qHTS assay (AID 1671198). Note: nearly all actives have a fitted effect of over 50% in size. Note: potency is the fitted concentration of half-maximal effect. Summed up:
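P450-Glo proluciferin substrate with CYP2C9 enzyme; 10 min RT preincubation, then NADPH regeneration 1 h at 37C; luciferin detection reagent 20 min RT, luminescence in relative luminescence units.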
Background: In a reporter assay the amount or activity of a reporter protein is the signal.

Experiment [7] concerns the target Nuclear receptor subfamily 1 group I member 2 (Homo sapiens) (UniProt O75469). In words: Human pregnane X receptor (PXR) activation by small molecules, qHTS assay (AID 1346985). Note: nearly all actives have a fitted effect of over 40% in size. Note: potency is the fitted concentration of half-maximal effect. Summed up: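 DPX-2 cells (HepG2 co-transfected with a PXR response element and a CYP3A4-promoter luciferase construct) were seeded at 2,000 per well, rested 5 hr at 37C, then exposed to DMSO-dissolved compounds for 24 hr. Activation was read as luciferase luminescence.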

The target in experiment [8] is Cytochrome P450 2C19 (Homo sapiens) (UniProt P33261). The experiment is described as follows: Cytochrome P450 Family 2 Subfamily C Member 19 (CYP2C19) small molecule antagonists: luciferase reporter qHTS assay (AID 1671197). Note: nearly all actives have a fitted effect of over 65% in size. Note: potency is the fitted concentration of half-maximal effect. Summed up:
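Light output is proportional to CYP2C19 activity: proluciferin substrate is converted to luciferin, then detected by a luciferin detection reagent that also stops the 1 h, 37C NADPH-driven reaction. Ketoconazole serves as positive control.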

Experiment [9] deals with Cytochrome P450 2D6 (Homo sapiens) (UniProt P10635). In words: Cytochrome P450 Family 2 Subfamily D Member 6 (CYP2D6) small molecule antagonists: luciferase reporter qHTS assay (AID 1671196). Note: nearly all actives have a fitted effect of over 50% in size. Note: potency is the fitted concentration of half-maximal effect. Summed up: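 Enzyme and proluciferin substrate were first combined with test chemical for 10 min at room temperature. Adding NADPH regeneration solution started a 1 h reaction, stopped with luciferin detection reagent and read by luminescence 20 min later.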

In experiment [10] the target is Nuclear receptor subfamily 1 group I member 2 (Rattus norvegicus) (UniProt Q9R1A7). In words: Rat pregnane X receptor (rPXR) activation by small molecules, qHTS assay (AID 1346983). Note: nearly all actives have a fitted effect of over 20% in size. The conditions noted are these: rPXR luciferase reporter cells, One-Glo luminescence, 24 h; max activation: active compounds read high. In short, it runs like this: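 Cell-based rPXR activation assay: rPXR cells, 2,000 per well, rested 5hr at 37 C, then exposed to compounds in DMSO for 24 hr at 37 C. Luciferase activity read by One-Glo luminescence after 30 min at room temperature.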
% is set by controls: 0 for no effect and ±100 for the full control effect.

Cytochrome P450 2C19 (Homo sapiens), sequence (P33261 whole entry, looked up): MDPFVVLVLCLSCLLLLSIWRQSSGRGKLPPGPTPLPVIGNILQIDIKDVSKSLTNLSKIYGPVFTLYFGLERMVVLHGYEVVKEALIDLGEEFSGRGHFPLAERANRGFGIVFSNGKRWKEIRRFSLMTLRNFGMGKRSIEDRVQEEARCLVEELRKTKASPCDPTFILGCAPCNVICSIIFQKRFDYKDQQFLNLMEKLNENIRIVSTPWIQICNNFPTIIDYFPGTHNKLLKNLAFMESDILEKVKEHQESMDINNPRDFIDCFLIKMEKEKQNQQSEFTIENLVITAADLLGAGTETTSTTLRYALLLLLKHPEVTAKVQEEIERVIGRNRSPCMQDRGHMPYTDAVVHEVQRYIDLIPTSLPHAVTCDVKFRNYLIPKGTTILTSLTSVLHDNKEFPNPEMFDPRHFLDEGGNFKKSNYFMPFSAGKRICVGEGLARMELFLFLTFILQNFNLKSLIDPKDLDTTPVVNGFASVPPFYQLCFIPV
Cytochrome P450 2C9 (Homo sapiens), sequence (P11712 whole entry, looked up): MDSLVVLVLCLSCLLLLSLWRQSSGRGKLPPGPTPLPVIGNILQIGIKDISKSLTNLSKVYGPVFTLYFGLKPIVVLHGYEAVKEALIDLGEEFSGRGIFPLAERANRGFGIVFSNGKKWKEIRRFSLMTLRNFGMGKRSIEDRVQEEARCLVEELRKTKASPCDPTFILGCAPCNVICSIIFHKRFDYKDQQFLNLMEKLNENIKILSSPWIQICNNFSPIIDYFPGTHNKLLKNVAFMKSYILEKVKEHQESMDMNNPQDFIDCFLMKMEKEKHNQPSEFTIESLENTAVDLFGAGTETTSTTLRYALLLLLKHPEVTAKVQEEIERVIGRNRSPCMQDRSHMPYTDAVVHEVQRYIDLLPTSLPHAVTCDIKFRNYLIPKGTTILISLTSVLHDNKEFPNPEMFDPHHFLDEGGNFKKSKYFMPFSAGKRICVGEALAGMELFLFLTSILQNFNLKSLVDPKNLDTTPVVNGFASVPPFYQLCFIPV
Nuclear receptor subfamily 1 group I member 2 (Homo sapiens), sequence (O75469 whole entry, looked up): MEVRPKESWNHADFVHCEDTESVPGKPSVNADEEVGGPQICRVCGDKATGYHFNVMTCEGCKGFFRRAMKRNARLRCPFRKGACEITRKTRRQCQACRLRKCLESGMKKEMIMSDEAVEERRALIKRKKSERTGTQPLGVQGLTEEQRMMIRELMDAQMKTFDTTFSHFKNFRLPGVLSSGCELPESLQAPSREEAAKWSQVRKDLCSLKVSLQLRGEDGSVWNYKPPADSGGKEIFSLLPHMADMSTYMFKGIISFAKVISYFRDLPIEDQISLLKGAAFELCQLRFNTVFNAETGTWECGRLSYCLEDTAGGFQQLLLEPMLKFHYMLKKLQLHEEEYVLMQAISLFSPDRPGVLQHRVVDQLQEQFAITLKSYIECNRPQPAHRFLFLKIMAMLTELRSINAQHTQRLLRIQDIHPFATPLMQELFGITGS
Cytochrome P450 2D6 (Homo sapiens), sequence (P10635 whole entry, looked up): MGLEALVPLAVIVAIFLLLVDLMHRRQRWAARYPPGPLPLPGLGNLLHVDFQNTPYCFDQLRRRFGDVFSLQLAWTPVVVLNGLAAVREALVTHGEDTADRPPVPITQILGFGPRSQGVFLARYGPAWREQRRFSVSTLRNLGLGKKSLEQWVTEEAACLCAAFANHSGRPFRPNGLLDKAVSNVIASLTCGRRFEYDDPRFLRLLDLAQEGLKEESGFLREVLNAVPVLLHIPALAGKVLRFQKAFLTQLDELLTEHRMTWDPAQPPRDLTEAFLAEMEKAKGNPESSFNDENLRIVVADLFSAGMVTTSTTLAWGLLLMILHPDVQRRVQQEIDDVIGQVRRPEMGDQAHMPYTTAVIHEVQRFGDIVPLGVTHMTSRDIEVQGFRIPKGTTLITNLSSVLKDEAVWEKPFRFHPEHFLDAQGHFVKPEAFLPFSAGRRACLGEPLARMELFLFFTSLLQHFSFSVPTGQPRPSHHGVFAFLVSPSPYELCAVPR
Nuclear receptor subfamily 1 group I member 2 (Rattus norvegicus), sequence (Q9R1A7 whole entry, looked up): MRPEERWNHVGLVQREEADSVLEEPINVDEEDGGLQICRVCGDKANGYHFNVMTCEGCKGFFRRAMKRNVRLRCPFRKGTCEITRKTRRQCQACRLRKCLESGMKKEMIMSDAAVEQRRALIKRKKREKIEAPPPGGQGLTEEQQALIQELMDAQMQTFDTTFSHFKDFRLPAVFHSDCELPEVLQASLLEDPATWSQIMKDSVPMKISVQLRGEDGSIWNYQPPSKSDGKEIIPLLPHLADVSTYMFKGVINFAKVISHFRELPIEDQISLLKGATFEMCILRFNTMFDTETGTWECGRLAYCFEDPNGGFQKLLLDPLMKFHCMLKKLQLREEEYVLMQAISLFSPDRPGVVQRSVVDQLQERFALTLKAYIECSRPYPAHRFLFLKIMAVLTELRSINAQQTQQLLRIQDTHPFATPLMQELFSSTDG

Regarding `CC(C)(C)NC(=O)[C@@H]1C[C@@H]2CCCC[C@@H]2CN1C[C@@H](O)[C@H](Cc1ccccc1)NC(=O)[C@H](CC(N)=O)NC(=O)c1ccc2ccccc2n1`, the Potency in experiment [1] was 19.6 µM (active); in experiment [2], 61.9 µM (active); in experiment [3], 27.7 µM (active); in experiment [4], 24.7 µM (active); in experiment [6], 40.4 µM (active). In [5], the Potency entry is “inactive”.
Take `Clc1ccccc1C(c1ccccc1)(c1ccccc1)n1ccnc1`: the Potency in [1] was 8.63 µM (active) and 7.5 µM (active); in experiment [3] it was 48.6 µM (active); in [4], 770 nM (active) and 11.9 µM (active); in experiment [7] it was 3.98 µM (active); in experiment [8] it was 3.99 µM (active) and 2.45 µM (active); in experiment [6], 1.12 µM (active) and 1.1 µM (active). Besides, the Potency entry in [2] and in [5] was “inactive” in each case.
Regarding `CO[Si](CCCNc1ccccc1)(OC)OC`, the Potency entry in [1], in experiment [2], in [3], in [4], in experiment [9] and in experiment [8] was “inactive” throughout.
Regarding `COc1cccc(N)c1`, the Potency in experiment [1] is 24.5 µM (active). The Potency result in experiment [2] and in [3] was “inactive” throughout.
Take `Cc1nc(-c2ccc3c(c2)CCN(CCC2CCC(NC(=O)/C=C/c4ccc(F)cc4)CC2)CC3)no1` (configuration not stated): the Potency in experiment [1] is 6.87 µM (active). Further, the Potency entry in experiment [2], in experiment [3], in [4], in [9] and in [8] was “inactive” each time.
`CC(=O)N1CCN(c2ccc(OC[C@H]3CO[C@](Cn4ccnc4)(c4ccc(Cl)cc4Cl)O3)cc2)CC1`: the Potency in experiment [1] was 27.3 µM (active); in experiment [3], 61.1 µM (active). Also, the Potency result in [2], in [4], in experiment [5] and in experiment [7] was “inactive” in each case.
`CCN(CC)CCNC(=O)c1c(C)[nH]c(/C=C2\C(=O)Nc3ccc(F)cc32)c1C`: the Potency is 13.3 µM (active) in experiment [1] and 10.6 µM (active) in experiment [3]. Further, in [2], the Potency entry was “inactive”.
As for `COc1cccc2c1C(=O)c1c(O)c3c(c(O)c1C2=O)C[C@@](O)(C(=O)CO)C[C@@H]3O[C@H]1C[C@H](N)[C@H](O[C@@H]2CCCCO2)[C@H](C)O1`, the Potency in experiment [1] is 6.68 µM (active); in [3] it was 8.41 µM (active); in experiment [6], 15.5 µM (active). The Potency result in experiment [2], in experiment [4] and in experiment [5] was “inactive” each time.
For `[Cl][Au]([Cl])[Cl]`, the Potency was 24.3 µM (active) in experiment [1] and 68.6 µM (active) in experiment [3]. Besides, in [2], the Potency entry was “inactive”.
For `CC(C)CCCCCCCCCCCCCCC(=O)O`, the Potency result in experiment [1], in [2], in experiment [3], in experiment [4], in experiment [9] and in experiment [8] was “inactive” in each case. Besides, the Potency entry in experiment [6] is “inactive”.
In the case of `COc1cc(/C=C/C(=O)O[C@H]2CC[C@]34C[C@]35CC[C@]3(C)[C@@H]([C@H](C)CCC=C(C)C)CC[C@@]3(C)[C@@H]5CC[C@H]4C2(C)C)ccc1O`, the Potency result in experiment [1], in [2], in experiment [3], in [4], in [5] and in [7] was “inactive” throughout. Moreover, the Potency result in experiment [9], in experiment [8] and in [6] was “inactive” throughout.
Consider `O=[N+]([O-])c1cc(Cl)c(Cl)c(Cl)c1Cl`, for which the figures for the Potency in [1], in experiment [4] and in experiment [8] were 60.9 µM (active), 60.9 µM (active) and 39.8 µM (active), respectively. Besides, the Potency entry in [2], in [3] and in [9] was “inactive” throughout.
On to `O=C(N/N=C/c1ccccc1O)c1ccncc1`, for which the values for the Potency in [1] and in experiment [6] were 7.5 µM (active) and 2.19 µM (active), respectively. In addition, the Potency result in experiment [2], in [3], in [4], in experiment [5] and in [7] was “inactive” each time. Moreover, the max activation in [10] is -3.33%.
For `C=CC(=O)OCC(CO)(COCC(COC(=O)C=C)(COC(=O)C=C)COC(=O)C=C)COC(=O)C=C`, the Potency in [1] is 0.76 µM (active); in [2], 0.48 µM (active); in experiment [3] it was 3.81 µM (active); in experiment [4], 1.91 µM (active); in experiment [9], 15.7 µM (active); in experiment [8] it was 7.87 µM (active). For the same compound, the Potency in experiment [6] is 7.02 µM (active).
Consider `O=C(O)c1cc(O)c2c(c1)C(=O)c1cccc(O)c1C2=O`, for which the Potency in experiment [1] was 35.4 µM (active); in experiment [3], 44.6 µM (active). Also, the Potency entry in experiment [2], in experiment [4], in experiment [9] and in experiment [8] was “inactive” throughout.
As to `CC(C)(C)CC(C)(C)c1ccc(O)c(Cc2ccc(Cl)cc2Cl)c1`, the Potency was 18.8 µM (active) in [1]; 21.1 µM (active) in experiment [2]; 29.8 µM (active) in experiment [3]; 2.37 µM (active) in experiment [4]; 1.74 µM (active) in [8]; 5.49 µM (active) in experiment [6]. The max activation in experiment [10] is -0.0398%. In addition, in experiment [5], the Potency entry is “inactive”.
Consider `CCN1/C(=C/C=C/c2sc3ccccc3[n+]2CC)Sc2ccccc21`, for which the Potency in [1] is 1.46 µM (active); in [3], 10.3 µM (active); in experiment [9], 12 µM (active); in experiment [8], 19 µM (active). In addition, in experiment [2], the caspase-3/7 activation was 0.607% [at 19 µM]. Further, the activation in experiment [4] is 29.7% [at 19 µM]. The Potency result in experiment [5] and in experiment [7] was “inactive” throughout.
On to `O=C(NOCC1CC1)c1ccc(F)c(F)c1Nc1ccc(I)cc1Cl`, for which the Potency is 18.8 µM (active) in experiment [1], 26.6 µM (active) in experiment [3], 0.246 µM (active) in [8] and 0.55 µM (active) in experiment [6]. The Potency result in [2], in experiment [4] and in experiment [9] was “inactive” each time.
For `Clc1ccc2nsnc2c1NC1=NCCN1`, the Potency result in experiment [1], in experiment [2], in experiment [3], in [4], in experiment [5] and in [7] was “inactive” in each case. Moreover, in experiment [6], the Potency entry is “inactive”. In [9], the Potency is 12.3 µM (active).
Consider `C[C@]12CCC(=O)C=C1CC[C@@H]1[C@@H]2[C@@H](O)C[C@@]2(C)[C@H]1CC[C@]2(O)C(=O)COC(=O)CCC(=O)O`, for which the Potency result in experiment [1], in experiment [2], in experiment [3], in experiment [4], in experiment [9] and in experiment [8] was “inactive” in each case. In experiment [6], the Potency result was “inactive”.
On to `Cn1cc(C(=O)[C@@H]2CCc3nc[nH]c3C2)c2ccccc21`, for which the Potency result in [1], in experiment [2], in experiment [3], in experiment [4], in experiment [5] and in experiment [7] was “inactive” throughout. Further, in [6], the Potency entry is “inactive”. The Potency is 17.4 µM (active) in experiment [9] and 8.71 µM (active) in experiment [8].
